From PubChem BioAssay
Rows were chosen to be rich in hits. Some 1.4% of all compounds tested hit in one or more screens of this group.
PTHR1 ag – qHTS for PTHR1 Agonists: Primary Screen; HEK293 GP2 PTHR1 cells, GloSensor cAMP luminescence, 1 h; Potency, µM (top dose mostly 115 µM), hits mostly activators; hit rate 0.075% among 410,000; Parathyroid hormone/parathyroid hormone-related peptide receptor (Homo sapiens), Q03431; also: nearly all actives have a fitted effect of over 55% in size
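HEK-293-derived GP2 cells expressing PTHR1 and a GloSensor cAMP reporter, 3,000/well, plated overnight, given luciferin plus IBMX (each 0.5 mM as added) for 1 h at 37 °C, then compound for 1 h at 37 °C. Luminescence was read after 15 min at room temperature.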
RXFP1 ag – qHTS Assay for Agonists of the Relaxin Receptor RXFP1 | Relaxin receptor 1 (Homo sapiens), Q9HBX9 | HEK293T-RXFP1 cAMP TR-FRET, 30 min; response scale: percent of porcine relaxin response, buffer zero | Potency, µM (highest dose often 57.5 µM), usual class: activators | hit rate 0.3% among 370,000 | AID 2676, 2010; also: nearly all actives have a fitted effect of over 60% in size
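HEK293 cells stably expressing RXFP1, treated 30 min at 37C with compounds plus PDE4 inhibitor Ro 20174; cAMP measured by HTRF TR-FRET. Normalized to buffer and 29 nM porcine relaxin; EC50 by Hill fit.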
Glioma ERSR ind – qHTS for Inducers of the Endoplasmic Reticulum Stress Response (ERSR) in Human Glioma: qHTS; U87-MG GRP78 promoter luciferase reporter, 16 h; Potency, µM, usual class: activators; hit rate 0.02% among 420,000; also: series mostly up to about 76 µM; nearly all actives have a fitted effect of over 35% in size
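Stably transfected U87-MG human glioma cells carrying a GRP78-based luminescent sensor were seeded at 1000 cells/well, pin-dosed with compounds and incubated 16 h. Luciferase reagent was then added, and end-point luminescence was read after 10 min at room temperature.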
RXFP1 antagonist – qHTS Assay for Antagonists of the Relaxin Receptor RXFP1 | HEK293-RXFP1, relaxin-stimulated cAMP HTRF, 30 min; hits give low values | hit rate 0.59% among 350,000 | activity change, negative = inhibition, % at 57.5 µM | Relaxin receptor 1 (Homo sapiens), Q9HBX9 | AID 1259400, 2018;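 active = activity change of -60% or lower, but not beyond a set lower limit; inconclusive = change between -60% and -40%, or beyond the set limit; inactive = change above -40%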
hERG WT inh – qHTS for Inhibitors of KCHN2 3.1: Wildtype qHTS | AID 720551, 2013 | hit rate 0.37% among 340,000 | Voltage-gated inwardly rectifying potassium channel KCNH2 (Homo sapiens), Q12809 | activity change, % at 1.84 µM | U2OS, BacMam KCNH2, thallium flux FluxOr; hits give low values;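 active = maximum activity change below -70%; inconclusive = maximum activity change between -70% and -50%; inactive = maximum activity change above -50%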
Target sequence (Q12809 whole entry, looked up): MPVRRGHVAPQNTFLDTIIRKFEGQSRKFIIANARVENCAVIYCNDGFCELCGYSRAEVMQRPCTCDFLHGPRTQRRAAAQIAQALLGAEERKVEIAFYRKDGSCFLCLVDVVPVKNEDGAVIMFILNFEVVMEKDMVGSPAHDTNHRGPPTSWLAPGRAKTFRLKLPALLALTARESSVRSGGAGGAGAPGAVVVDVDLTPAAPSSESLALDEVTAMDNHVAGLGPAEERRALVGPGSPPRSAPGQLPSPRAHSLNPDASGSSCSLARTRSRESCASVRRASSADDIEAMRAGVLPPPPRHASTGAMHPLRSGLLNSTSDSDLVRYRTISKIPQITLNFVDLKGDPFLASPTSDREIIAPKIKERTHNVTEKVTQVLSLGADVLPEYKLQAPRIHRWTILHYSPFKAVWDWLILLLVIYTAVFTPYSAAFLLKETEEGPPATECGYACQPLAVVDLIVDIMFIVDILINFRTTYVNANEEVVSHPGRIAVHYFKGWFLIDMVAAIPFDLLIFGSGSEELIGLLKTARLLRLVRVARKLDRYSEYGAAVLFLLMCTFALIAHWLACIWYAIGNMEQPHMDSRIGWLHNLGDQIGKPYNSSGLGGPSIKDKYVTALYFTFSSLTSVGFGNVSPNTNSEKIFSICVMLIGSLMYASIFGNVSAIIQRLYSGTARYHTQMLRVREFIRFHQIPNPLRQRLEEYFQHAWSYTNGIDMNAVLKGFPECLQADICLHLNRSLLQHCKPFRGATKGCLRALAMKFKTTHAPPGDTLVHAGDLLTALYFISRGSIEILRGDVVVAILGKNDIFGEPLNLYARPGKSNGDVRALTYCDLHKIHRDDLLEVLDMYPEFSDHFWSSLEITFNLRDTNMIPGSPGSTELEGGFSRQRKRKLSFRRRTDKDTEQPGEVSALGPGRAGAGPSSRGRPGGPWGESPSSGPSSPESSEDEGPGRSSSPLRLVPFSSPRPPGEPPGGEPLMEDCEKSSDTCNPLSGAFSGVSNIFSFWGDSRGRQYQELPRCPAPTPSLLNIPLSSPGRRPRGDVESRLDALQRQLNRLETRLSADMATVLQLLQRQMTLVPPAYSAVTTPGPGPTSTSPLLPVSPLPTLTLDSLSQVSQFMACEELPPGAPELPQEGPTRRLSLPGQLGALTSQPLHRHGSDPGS
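U2OS cells transduced with wild-type KCNH2 virus are loaded with FluxOr dye for 45 min, and thallium flux is measured in kinetic reads before and after stimulation buffer. Rate constants are normalized to DMSO controls.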
KCNH2 3.1 inh – qHTS for Inhibitors of KCHN2 3.1: Mutant qHTS | activity change, % (tested at about 1.8 µM) | U2OS KCNH2 3.1, thallium flux FluxOr; hits give low values | hit rate 0.95% among 340,000 | Potassium voltage-gated channel subfamily H member 2, brain isoform KCNH2 3.1 (human);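 active = maximum activity change below -70%; inconclusive = maximum activity change from -70% to -50%; inactive = maximum activity change above -50%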;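 also: thallium influx rate constant from kinetic fluorescence after stimulation buffer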
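U2OS cells transduced with KCNH2 3.1 mutant virus (1.77 x 10^8 /mL, 4 h), plated overnight at 37 C, loaded 45 min with FluxOr dye plus Red40 quencher. Thallium flux rate constant from kinetic reads after stimulation buffer, normalised to controls.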
Of the large screens only hits and unclear results are named; the others gave an inactive call; ! = a repeat was not active. Unless noted, calls follow the shape of the dose curve; as a rule, active = well fitted curve in the direction sought with a large enough effect; inconclusive = small, poorly fitted or top-dose-only effect, or another doubt; inactive = no such curve, though single readings can be large; an effect the other way counts as inactive or inconclusive.

COc1ccccc1NC(=O)Cn1cnc2sc(C(=O)Nc3ccc(OC)c(OC)c3)c(C)c2c1=O	RXFP1 antagonist -71
O=C(c1ccc(NC(=O)C2(c3ccccc3)CCOCC2)cc1)N1CCOCC1	none
O=C(O)c1cc([N+](=O)[O-])ccc1NCCCc1ccccc1	Glioma ERSR ind 28µM! (no result: RXFP1 ag, RXFP1 antagonist)
[NH-]CCC([O-])=NC(Cc1cnc[nH]1)C(=O)[O-].[Zn+2] (stereo unspecified)	none (no result: PTHR1 ag, RXFP1 ag, RXFP1 antagonist, hERG WT inh, KCNH2 3.1 inh)
COc1cc2c(c(OC)c1OC)-c1c(cc(OC)c(OC)c1OC)C[C@H](C)[C@H](C)C2	hERG WT inh -74, KCNH2 3.1 inh -174 (no result: RXFP1 antagonist)
O=c1nc2ccccn2c2ccc(S(=O)(=O)N3CCCCC3)cc12	RXFP1 ag 20µM
C[C@H](CO)N1C[C@H](C)[C@@H](CN(C)C(=O)NC2CCCCC2)Oc2ccc(NC(=O)C3CC3)cc2C1=O	none (no result: RXFP1 ag, RXFP1 antagonist)
Cc1[nH]nc(-c2ccc(O)c(C)c2O)c1-c1cnn(-c2ccccc2)c1	RXFP1 antagonist -87.2
COc1ccc(C(CCNCc2ccc(N(C)C)cc2)c2ccccc2)cc1 (stereo unspecified)	KCNH2 3.1 inh -85.0
COc1ccc(CC(=O)N/N=C(\C)CC(=O)Nc2ccc(N(C)C)cc2)cc1	none
Cc1[nH]n(-c2ccc([N+](=O)[O-])cc2)c(=O)c1C=NCCN1CCN(C(=O)c2ccc(Br)cc2)CC1	hERG WT inh -108, KCNH2 3.1 inh -84
NS(=O)(=O)c1ccc(N=Nc2c(-c3ccccc3)[nH]n(-c3nc(-c4ccccc4)cs3)c2=O)cc1	KCNH2 3.1 inh -84.2 (no result: RXFP1 antagonist)
COc1ccc(Nc2nc(-c3sc(C)nc3C)cs2)cc1	RXFP1 antagonist -61
N=c1c(C(=O)NC2CCCC2)cc2c(=O)n3ccccc3nc2n1Cc1ccccc1	KCNH2 3.1 inh -77.1
CC1=CC(=O)C=C(C)C1=NOS(=O)(=O)c1ccccc1	RXFP1 antagonist -84.2
CN(C(=O)COC(=O)c1ccc(=O)n(Cc2ccccc2)n1)C1CCCCC1	none
CCN(CC(=O)NCc1cccs1)C(=O)c1cccc(S(=O)(=O)N2CC(C)OC(C)C2)c1 (stereo unspecified)	PTHR1 ag inconclusive, hERG WT inh -131, KCNH2 3.1 inh -156 (no result: RXFP1 ag)
CCCCC(=O)C1=C(N2CCCC2)CC(C)(C)CC1=O	RXFP1 antagonist -62 (no result: RXFP1 ag)
CCCCN(C1CCS(=O)(=O)C1)S(=O)(=O)c1cc(C)ccc1C (stereo unspecified)	none
CCc1sc(C(=O)Nc2ccc(N3CCOCC3)cc2)cc1C	none (no result: RXFP1 ag)
Cc1ccc(C)c(NC(=O)c2cc(-c3ccccc3O)n[nH]2)c1	KCNH2 3.1 inh -81
Cc1cc(NC(=O)c2ccc(-c3ccccc3F)o2)no1	KCNH2 3.1 inh -198
Nc1ccc(C(=O)N/N=C\c2cc(N=Nc3cccc4ccccc34)ccc2O)cc1	none
O=C(CN1CCN(C(c2ccccc2)c2ccccc2)CC1)NCc1ccccc1	RXFP1 antagonist -74
CCCCCCn1c(/C=C/c2ccccc2)nc2ccccc21	none (no result: hERG WT inh, KCNH2 3.1 inh)
CCOc1ccc(CN2CCC(Cc3ccccc3)CC2)cc1	hERG WT inh -84.9, KCNH2 3.1 inh -91.9
CCN1C(=O)C(=O)N(CC(=O)Nc2cccc(C(F)(F)F)c2)C1=O	none (no result: RXFP1 ag)
CC(C)NC(=O)N(C)C[C@H]1Oc2ccc(NC(=O)Nc3ccccc3)cc2C(=O)N([C@@H](C)CO)C[C@@H]1C	KCNH2 3.1 inh -145 (no result: RXFP1 ag, RXFP1 antagonist)
Cc1ccc(C(=O)C[n+]2cc(-c3ccc(C)cc3)n3c2CCCCC3)cc1	none
Cc1ccc2c(C)ccc(O)c2n1	RXFP1 antagonist -70.4
O=C(Nc1ccccc1NC(=O)c1ccccc1F)c1ccccc1F	hERG WT inh -89.2
CC(C)Sc1nc2ccccc2n1CC(=O)NCc1ccc2c(c1)OCO2	none
Cc1ccccc1CSCCNS(C)(=O)=O	KCNH2 3.1 inh -79
Cc1cccc(-n2c(-c3csc(C)c3)n[nH]c2=S)c1	RXFP1 antagonist -66
O=C1NC[C@H](CCCCN2C[C@H](Cc3ccccc3)N(CCc3ccc(O)cc3)C(=O)C2=O)N(CC2CCCCC2)C1=O	none (no result: RXFP1 ag, Glioma ERSR ind, RXFP1 antagonist, hERG WT inh, KCNH2 3.1 inh)
CCOc1cc(C(=O)N2CCC(CC3CC(c4ccccc4)=NO3)(C(=O)NCc3ccc(OC)cc3)CC2)cc(OCC)c1OCC (stereo unspecified)	none (no result: RXFP1 ag, RXFP1 antagonist)
Cn1c(CCN2CCN(c3ccccn3)CC2)nc2cc(NS(=O)(=O)c3ccc(Cl)cc3)ccc21	hERG WT inh -80, KCNH2 3.1 inh -104
Cc1ccc2nc(CCCc3nc4ccc(C)cc4[nH]3)[nH]c2c1	PTHR1 ag inconclusive, KCNH2 3.1 inh -79
C=C(CCC(=O)c1ccccc1)C(=O)c1ccccc1	RXFP1 antagonist -66.8
O=C(CCCCC(=O)NN=Cc1ccc(Cl)cc1)NN=Cc1ccc(Cl)cc1	none (no result: RXFP1 ag)
N=c1c(C(=O)NCC2CCCO2)cc2c(=O)n3ccccc3nc2n1Cc1ccccc1 (stereo unspecified)	none
CCS(=O)(=O)n1nc(-c2ccc(Cl)cc2)nc1N	none (no result: RXFP1 antagonist)
O=C(CC(c1ccc(F)cc1)c1ccco1)N1CCCC1 (stereo unspecified)	none
CCC(C)n1nnc2c(=O)oc3ccccc3c21 (stereo unspecified)	none
Cn1cc(CN2CCC(n3nccc3NC(=O)c3ccccc3Cl)CC2)cn1	none
CNC(=O)c1[nH]cnc1C(=O)Nc1ccccc1OC	none
COc1ccccc1C(=O)N1c2ncnn2C2(CCCCC2)[C@@H]2CCCC[C@@H]21	none (no result: hERG WT inh, KCNH2 3.1 inh)
O=C(O)c1cc(Sc2ccc(Br)cc2)nc2ccccc12	none
Cn1c(N)c(C(=O)COC(=O)c2ccccc2C(F)(F)F)c(=O)n(C)c1=O	KCNH2 3.1 inh -93 (no result: RXFP1 ag)
CCN(CC(=O)Nc1ccc(NC(C)=O)cc1)C(=O)CSCC(=O)Nc1ccc(C)cc1	none
Cc1nnc(NC(=O)CSc2ccc(-c3ccccn3)nn2)s1	none (no result: PTHR1 ag, Glioma ERSR ind, RXFP1 antagonist, hERG WT inh, KCNH2 3.1 inh)
